Laboratory results: PubChem BioAssay (Tox21)
Records with an inconclusive call do not appear. A call without a number means that no potency is given here. Values without a mark were called inactive. Active and inactive are the calls of the source. Unless noted, calls follow the shape of the dose curve; as a rule, active = well fitted curve in the direction sought with a large enough effect in the repeat runs; inconclusive = weak or mixed curves; inactive = no such curve, though single readings can be large; an effect the other way counts as inactive or inconclusive.

How the values were obtained:
[1] = qHTS assay to identify small molecule antagonists of the vitamin D receptor (VDR) signaling pathway - cell viability counter screen (AID 743225); also: nearly all actives have a fitted effect of over 50% in size
Summary of the method: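 Same-well multiplex: following 16 h treatment of HEK 293T cells carrying a UAS-driven beta-lactamase reporter with compound and agonist (3 nM final), and a 2 h FRET substrate step, CellTiter-Glo was added and luminescence read after 30 min.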

[2] = qHTS assay to identify small molecule agonists of the NFkB signaling pathway (AID 1159509; active = well fitted curve in the direction sought with a large enough effect in the signal ratio in the repeat runs, not every such curve was filed as active; the % refers to the signal ratio; also: series mostly up to about 61 µM)
Summary of the method: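 Readout: FRET fluorescence, 405 nm excitation, 460/530 nm emission; beta-lactamase expression disrupts FRET. Cells: ME-180 stably carrying NF-kB-driven bla reporter. Compound exposure 5 hr, 37 C, 5% CO2.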

[3] = qHTS assay to identify small molecule agonists of the NFkB signaling pathway - cell viability counter screen (AID 1159515; calls by dose curve; also: series mostly up to about 61 µM; nearly all actives have a fitted effect of over 55% in size)
Summary of the method: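 Read by CellTiter-Glo luminescence (30 min, room temperature) in the wells also used for the beta-lactamase FRET read. ME-180 NFkB-bla cells at 2,000 per well were plated overnight, then exposed to compound for 5 hr at 37 C.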

[4] = qHTS assay to identify small molecule agonists of the endoplasmic reticulum stress response signaling pathway - cell viability counter screen (AID 1159517; calls by dose curve; also: series mostly up to about 61 µM; nearly all actives have a fitted effect of over 50% in size)
Summary of the method: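 Cytotoxicity of test compounds toward ESRE-bla HeLa cells was assessed after 5 hr exposure. The luminescent CellTiter-Glo signal was measured 30 min after reagent addition.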

[5] = qHTS assay to identify small molecule antagonists of the retinoid-related orphan receptor gamma (ROR-gamma) signaling pathway - cell viability counter screen (AID 1159520); also: nearly all actives have a fitted effect of over 50% in size
Summary of the method: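 Tet-on ROR gamma CHO cells (1,000/well) were plated 4 hr, given compounds in DMSO for 2 hr at 37 C, then induced with 1 uM final doxycycline for 16 hr. Viability was read as ATP by CellTiter-Glo luminescence after 30 min.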

[6] = molecular target: Nuclear receptor ROR-gamma (Homo sapiens) (UniProt P51449); assay: qHTS assay to identify small molecule antagonists of the retinoid-related orphan receptor gamma (ROR-gamma) signaling pathway (AID 1159521;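 also: CHO cells with doxycycline inducible ROR-gamma driving an RORE luciferase reporter; top concentration of the series differs between compounds; nearly all actives have a fitted effect of over 50% in size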)
Summary of the method: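 Inducible-expression reporter assay: doxycycline (1 uM final) switched on RORγ in CHO cells bearing a ROR response element-luciferase construct, with test compounds present from 2 h beforehand. Decreased luminescence after 16 h defined antagonist activity.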

[7] = qHTS assay to identify small molecule agonists of the AP-1 signaling pathway - cell viability counter screen (AID 1159525; calls by dose curve; also: nearly all actives have a fitted effect of over 55% in size)
Summary of the method: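 Each titration point was normalised to DMSO and tetra n-octyl ammonium bromide controls. The read was Cell Titer Glo luminescence after 30 min at RT, following 5 h compound exposure of ME-180 AP-1-bla cells at 37 °C.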

[8] = qHTS assay to identify small molecule agonists of the AP-1 signaling pathway (AID 1159526; calls by dose curve)
[9] = molecular target: Retinoic acid receptor RXR-alpha (Homo sapiens) (UniProt P19793); assay: qHTS assay to identify small molecule agonists of the RXR signaling pathway (AID 1159527; calls by dose curve; also: nearly all actives have a fitted effect of over 35% in size)
Sequence of Retinoic acid receptor RXR-alpha (Homo sapiens) (P19793 whole entry, looked up): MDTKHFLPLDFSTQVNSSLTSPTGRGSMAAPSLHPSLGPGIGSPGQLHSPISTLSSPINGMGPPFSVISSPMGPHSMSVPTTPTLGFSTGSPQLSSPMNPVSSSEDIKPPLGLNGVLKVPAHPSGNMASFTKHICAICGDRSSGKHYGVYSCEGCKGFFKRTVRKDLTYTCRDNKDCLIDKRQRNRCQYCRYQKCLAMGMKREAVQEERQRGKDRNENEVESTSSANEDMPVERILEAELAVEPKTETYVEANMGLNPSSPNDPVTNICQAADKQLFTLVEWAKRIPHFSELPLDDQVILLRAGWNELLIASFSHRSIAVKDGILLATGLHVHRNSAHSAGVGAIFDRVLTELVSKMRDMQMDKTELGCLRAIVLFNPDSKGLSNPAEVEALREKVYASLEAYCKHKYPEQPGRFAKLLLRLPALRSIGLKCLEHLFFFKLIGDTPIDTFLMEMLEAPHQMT
Summary of the method: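 Compounds in DMSO were added to RXR-alpha-UAS-bla HEK 293T cells kept in 2% charcoal-stripped serum, and incubated 16 hr at 37 C with 5% CO2. Reporter signal came from a 2 hr B/G FRET substrate step.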

[10] = qHTS assay to identify small molecule agonists of the RXR signaling pathway - cell viability counter screen (AID 1159529)
Summary of the method: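 Counter screen: CellTiter-Glo luminescence. Cells: RXR-alpha-UAS-bla HEK 293T. Medium: 2% charcoal-stripped FBS. Treatment: 16 h, 37 C. Reagent incubation: 30 min, RT.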

[11] = qHTS assay to identify small molecule antagonists of the retinoid acid receptor (RAR) signaling pathway - cell viability counter screen (AID 1159551); also: nearly all actives have a fitted effect of over 35% in size
Summary of the method: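 Cytotoxicity counter screen: ATP content quantified by CellTiter-Glo luminescence in C3RL4 cells treated 6 hr at 37 C with compound and retinol (1 uM final). Cells plated at 1,000/well and cultured overnight before dosing.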

[12] = qHTS assay to identify small molecule antagonists of the retinoic acid receptor (RAR) signaling pathway (AID 1159552; also: nearly all actives have a fitted effect of over 50% in size)
Summary of the method: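 Antagonism of retinol-induced RARE reporter activity was measured in C3RL4 cells. Exposure to compounds and 1 uM final retinol lasted 6 hr at 37 C, with luminescence as endpoint.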

[13] = qHTS assay to identify small molecule agonists of the retinoic acid receptor (RAR) signaling pathway (AID 1159553); also: potency is read from the fitted curve at half-maximal effect
Summary of the method: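 Luminescence was measured 30 min after luciferase reagent addition at room temperature. Before that, C3RL4 reporter cells (1,000 per well, plated overnight) were treated with compound for 6 hr at 37 C and 5% CO2.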

[14] = qHTS assay to identify small molecule agonists of the endoplasmic reticulum stress response signaling pathway (AID 1159516; active = well fitted activation curve with a large enough effect in the signal ratio in the repeat runs, not every such curve was filed as active; the % refers to the signal ratio)
Summary of the method: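 Ratiometric FRET readout (405 nm excitation; 460 and 530 nm emission) of a beta-lactamase gene driven by the ER stress response element, after 2 hr substrate loading. HeLa ESRE-bla cells were seeded overnight and treated with compounds for only 5 hr at 37 C.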

[15] = qHTS assay to identify small molecule antagonists of the estrogen related receptor (ERR) signaling pathway - cell viability counter screen (AID 1224818);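 also: series mostly up to about 46 µM; viability measured after 17.5 h of compound exposure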
Summary of the method: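 Cytotoxicity counter screen: fluorescence from CellTiter-Fluor, added after 17.5 h compound exposure at 37 C and read 30 min later. ERR cell line seeded at 2,000 cells/well, preincubated 6 h before dosing.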

[16] = qHTS assay to identify small molecule antagonists of the estrogen related receptor signaling pathway with the pleiotropic PPARgamma coactivator (PGC) cell viability counter screen (AID 1224822; also: series mostly up to about 46 µM)
Summary of the method: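 Viability counter-screen read by fluorescence intensity after 30 min with CellTiter-Fluor at 37 C; PGC/ERR reporter cells were exposed to compounds for 17.5 h at 37 C following a 6 h preincubation.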

Structure (SMILES)	Potency [1]	outcome [2]	Potency [3]	Potency [4]	Potency [5]	Potency [6]	Potency [7]	outcome [8]	Potency [9]	Potency [10]	Potency [11]	Potency [12]	Potency [13]	Potency [14]	outcome [15]	outcome [16]
CCN(CC)C(=O)N1CCN(C)CC1	inactive	inactive	inactive	inactive	inactive	inactive	inactive	inactive	inactive	inactive	inactive	inactive	inactive			
O=C1c2ccccc2C(=O)c2c(O)ccc(O)c21		inactive	inactive	inactive	inactive	inactive	inactive	inactive	inactive	inactive	inactive	inactive	inactive			
COC(=O)CC(C(C)=O)C(=O)OC (stereo unspecified)		inactive	inactive	inactive	inactive	inactive	inactive	inactive	inactive	inactive	inactive	inactive	inactive			
O=[N+]([O-])c1ccc2ncccc2c1	inactive	inactive	inactive		inactive		inactive	inactive		inactive	inactive		inactive	inactive		
COc1ccc(C2C(=O)c3ccccc3C2=O)cc1	inactive	inactive	inactive			inactive		inactive	inactive	inactive	inactive	inactive	inactive	inactive		
O=C(O)c1cc(Cl)cc(Cl)c1O	inactive	inactive	inactive		inactive		inactive	inactive	inactive	inactive	inactive			inactive		
Cc1ccc(N(CC2=NCCN2)c2cccc(O)c2)cc1		inactive	inactive	inactive	inactive	inactive	inactive	inactive	inactive	inactive	inactive	inactive	inactive		inactive	inactive
COc1ccc(CCN(C)CCCN2CCc3cc(OC)c(OC)cc3CC2=O)cc1OC		inactive	inactive	inactive	inactive	inactive	inactive	inactive	inactive	inactive	inactive	inactive				
CC[C@H]1OC(=O)[C@H](C)[C@@H](O[C@H]2C[C@@](C)(OC)[C@@H](O)[C@H](C)O2)[C@H](C)[C@@H](O[C@@H]2O[C@H](C)C[C@H](N(C)C)[C@H]2O)[C@](C)(O)C[C@@H](C)C(=O)[C@H](C)[C@@H](O)[C@]1(C)O	inactive	inactive	inactive		inactive		inactive	inactive	inactive	inactive	inactive	inactive		inactive		
CC(C)(C)C(O)/C=C/c1ccc2c(c1)OCO2 (stereo unspecified)	inactive	inactive	inactive		inactive		inactive		inactive		inactive	inactive	29.8 µM (active)	inactive		
Nc1cccc2c(N)cccc12		inactive	inactive			inactive					inactive	inactive	19.3 µM (active)	inactive	inactive	inactive
CC(C(=O)O)c1ccc(C(=O)c2cccs2)cc1 (stereo unspecified)	inactive	inactive	inactive	inactive	inactive	inactive	inactive	inactive	inactive	inactive	inactive	inactive	inactive			
COc1ccc(N)c([N+](=O)[O-])c1	inactive	inactive	inactive	inactive	inactive	inactive	inactive	inactive	inactive	inactive	inactive	inactive	inactive			
O=C(O)CNC(=O)c1ccccc1I	inactive	inactive	inactive	inactive	inactive	inactive	inactive	inactive	inactive	inactive	inactive					
COC(=O)c1sccc1S(N)(=O)=O	inactive	inactive	inactive	inactive	inactive	inactive	inactive	inactive	inactive	inactive	inactive	inactive	inactive			
CCCCC(CC)COS(=O)(=O)O (stereo unspecified)	inactive	inactive	inactive	inactive	inactive	inactive	inactive	inactive	inactive	inactive	inactive	inactive	inactive			
